The record followed here is the supplement of paper PMC10849652.

Targets with a hit are over-represented here; the source holds about 8,800 in all. About 0.5% of all pairs of compound and target were hits. Unmarked numbers belong to inactive results.

UniProt Q9NVE7, sequence (Q9NVE7 whole entry, looked up): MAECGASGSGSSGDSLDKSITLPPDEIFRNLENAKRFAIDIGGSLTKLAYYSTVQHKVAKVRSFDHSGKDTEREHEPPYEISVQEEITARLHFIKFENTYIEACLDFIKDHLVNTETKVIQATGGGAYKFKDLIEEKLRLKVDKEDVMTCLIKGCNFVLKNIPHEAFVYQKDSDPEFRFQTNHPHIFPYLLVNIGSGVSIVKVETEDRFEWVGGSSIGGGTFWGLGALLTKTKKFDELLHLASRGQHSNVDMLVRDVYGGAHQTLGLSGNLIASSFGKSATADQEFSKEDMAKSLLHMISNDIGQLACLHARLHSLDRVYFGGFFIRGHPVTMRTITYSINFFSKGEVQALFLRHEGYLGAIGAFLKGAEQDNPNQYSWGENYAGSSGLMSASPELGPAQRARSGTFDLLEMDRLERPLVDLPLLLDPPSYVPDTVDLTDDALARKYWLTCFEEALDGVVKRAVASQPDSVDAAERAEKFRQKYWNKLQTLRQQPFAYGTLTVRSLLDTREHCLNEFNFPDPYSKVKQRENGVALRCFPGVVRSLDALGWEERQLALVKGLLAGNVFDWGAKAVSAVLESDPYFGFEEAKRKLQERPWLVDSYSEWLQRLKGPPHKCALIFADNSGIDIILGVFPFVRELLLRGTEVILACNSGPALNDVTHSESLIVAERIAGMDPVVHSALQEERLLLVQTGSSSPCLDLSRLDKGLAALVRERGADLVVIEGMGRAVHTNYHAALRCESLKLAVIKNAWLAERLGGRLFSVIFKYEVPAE
UniProt Q8IXH7, sequence (Q8IXH7 whole entry, looked up): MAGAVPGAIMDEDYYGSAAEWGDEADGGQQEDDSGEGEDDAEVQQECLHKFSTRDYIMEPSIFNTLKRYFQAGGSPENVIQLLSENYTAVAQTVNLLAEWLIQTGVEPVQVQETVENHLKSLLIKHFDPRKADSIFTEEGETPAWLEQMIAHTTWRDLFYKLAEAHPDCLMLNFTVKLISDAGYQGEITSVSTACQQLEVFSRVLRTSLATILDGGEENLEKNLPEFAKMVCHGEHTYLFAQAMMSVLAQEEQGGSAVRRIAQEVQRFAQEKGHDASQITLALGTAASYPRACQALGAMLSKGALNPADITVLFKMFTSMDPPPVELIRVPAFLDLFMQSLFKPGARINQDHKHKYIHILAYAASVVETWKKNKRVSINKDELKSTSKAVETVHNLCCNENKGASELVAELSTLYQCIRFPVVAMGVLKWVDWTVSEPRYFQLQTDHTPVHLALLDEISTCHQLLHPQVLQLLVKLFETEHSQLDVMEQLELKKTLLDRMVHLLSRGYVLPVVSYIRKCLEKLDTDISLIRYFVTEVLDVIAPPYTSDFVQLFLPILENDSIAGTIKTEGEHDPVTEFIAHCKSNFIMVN
UniProt Q9UFN0, sequence (Q9UFN0 whole entry, looked up): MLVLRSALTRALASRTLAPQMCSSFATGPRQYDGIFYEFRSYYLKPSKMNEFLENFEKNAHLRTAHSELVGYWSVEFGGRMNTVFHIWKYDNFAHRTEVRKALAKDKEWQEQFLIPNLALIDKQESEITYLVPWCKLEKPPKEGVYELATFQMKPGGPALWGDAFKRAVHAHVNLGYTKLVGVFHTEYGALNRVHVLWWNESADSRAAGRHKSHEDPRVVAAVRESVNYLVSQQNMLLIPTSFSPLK
UniProt P08651, sequence (P08651 whole entry, looked up): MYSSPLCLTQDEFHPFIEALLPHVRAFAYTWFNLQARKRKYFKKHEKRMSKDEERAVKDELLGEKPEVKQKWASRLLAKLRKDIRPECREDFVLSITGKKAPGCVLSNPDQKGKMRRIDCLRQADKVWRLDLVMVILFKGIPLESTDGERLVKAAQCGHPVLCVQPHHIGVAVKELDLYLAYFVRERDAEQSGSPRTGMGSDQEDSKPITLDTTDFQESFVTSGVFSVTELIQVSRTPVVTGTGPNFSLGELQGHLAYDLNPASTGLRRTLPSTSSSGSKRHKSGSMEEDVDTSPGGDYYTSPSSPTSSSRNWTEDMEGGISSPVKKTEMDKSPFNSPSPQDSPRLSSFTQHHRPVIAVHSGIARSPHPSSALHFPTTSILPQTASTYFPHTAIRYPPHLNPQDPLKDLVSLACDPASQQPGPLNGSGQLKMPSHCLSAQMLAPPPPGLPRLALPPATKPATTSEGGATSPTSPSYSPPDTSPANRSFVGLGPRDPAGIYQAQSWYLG
UniProt Q9ULX3, sequence (Q9ULX3 whole entry, looked up): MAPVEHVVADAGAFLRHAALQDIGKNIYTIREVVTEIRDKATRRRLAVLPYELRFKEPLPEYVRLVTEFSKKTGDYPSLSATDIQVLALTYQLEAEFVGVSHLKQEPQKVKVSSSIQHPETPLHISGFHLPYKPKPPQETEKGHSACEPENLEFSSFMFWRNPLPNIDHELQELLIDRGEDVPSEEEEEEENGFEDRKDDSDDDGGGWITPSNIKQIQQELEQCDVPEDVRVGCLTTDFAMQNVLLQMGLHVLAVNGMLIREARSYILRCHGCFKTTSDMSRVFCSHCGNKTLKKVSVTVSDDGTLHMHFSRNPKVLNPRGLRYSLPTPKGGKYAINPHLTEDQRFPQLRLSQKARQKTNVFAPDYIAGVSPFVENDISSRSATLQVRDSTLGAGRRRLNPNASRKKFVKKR
UniProt Q6GQQ9, sequence (Q6GQQ9 whole entry, looked up): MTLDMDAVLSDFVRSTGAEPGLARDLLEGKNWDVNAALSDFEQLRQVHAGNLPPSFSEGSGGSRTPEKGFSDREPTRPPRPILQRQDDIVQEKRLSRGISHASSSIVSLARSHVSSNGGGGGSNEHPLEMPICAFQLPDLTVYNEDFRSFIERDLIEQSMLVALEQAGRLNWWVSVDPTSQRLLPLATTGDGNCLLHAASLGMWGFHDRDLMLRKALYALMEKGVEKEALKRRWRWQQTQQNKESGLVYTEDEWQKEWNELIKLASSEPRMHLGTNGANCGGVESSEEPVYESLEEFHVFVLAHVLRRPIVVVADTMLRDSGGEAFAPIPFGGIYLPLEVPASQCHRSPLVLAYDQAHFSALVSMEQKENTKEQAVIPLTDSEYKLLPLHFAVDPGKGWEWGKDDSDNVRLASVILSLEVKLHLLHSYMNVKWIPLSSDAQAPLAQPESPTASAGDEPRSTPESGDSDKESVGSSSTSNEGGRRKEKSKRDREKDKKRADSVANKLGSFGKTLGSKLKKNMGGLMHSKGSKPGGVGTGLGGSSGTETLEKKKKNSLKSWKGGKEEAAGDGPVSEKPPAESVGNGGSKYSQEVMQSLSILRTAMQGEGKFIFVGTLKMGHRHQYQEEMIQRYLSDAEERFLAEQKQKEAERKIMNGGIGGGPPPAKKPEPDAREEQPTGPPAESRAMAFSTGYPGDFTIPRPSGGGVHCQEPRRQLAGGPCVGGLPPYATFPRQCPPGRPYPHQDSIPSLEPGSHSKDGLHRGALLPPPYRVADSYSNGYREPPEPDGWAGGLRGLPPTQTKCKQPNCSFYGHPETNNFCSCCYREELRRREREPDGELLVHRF
UniProt Q96I59, sequence (Q96I59 whole entry, looked up): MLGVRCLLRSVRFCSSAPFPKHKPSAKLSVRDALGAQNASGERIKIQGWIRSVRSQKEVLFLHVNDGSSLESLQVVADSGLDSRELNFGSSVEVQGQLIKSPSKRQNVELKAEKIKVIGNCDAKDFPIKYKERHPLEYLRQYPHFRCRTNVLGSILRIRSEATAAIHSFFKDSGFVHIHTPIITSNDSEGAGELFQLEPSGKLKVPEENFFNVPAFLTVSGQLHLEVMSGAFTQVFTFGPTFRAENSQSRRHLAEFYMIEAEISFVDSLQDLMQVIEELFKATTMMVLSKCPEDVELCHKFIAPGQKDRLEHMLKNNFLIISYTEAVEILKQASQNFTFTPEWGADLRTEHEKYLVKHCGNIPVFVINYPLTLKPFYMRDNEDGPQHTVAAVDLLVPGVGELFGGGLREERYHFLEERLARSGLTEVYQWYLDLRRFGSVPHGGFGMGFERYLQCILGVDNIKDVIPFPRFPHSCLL
UniProt Q13423, sequence (Q13423 whole entry, looked up): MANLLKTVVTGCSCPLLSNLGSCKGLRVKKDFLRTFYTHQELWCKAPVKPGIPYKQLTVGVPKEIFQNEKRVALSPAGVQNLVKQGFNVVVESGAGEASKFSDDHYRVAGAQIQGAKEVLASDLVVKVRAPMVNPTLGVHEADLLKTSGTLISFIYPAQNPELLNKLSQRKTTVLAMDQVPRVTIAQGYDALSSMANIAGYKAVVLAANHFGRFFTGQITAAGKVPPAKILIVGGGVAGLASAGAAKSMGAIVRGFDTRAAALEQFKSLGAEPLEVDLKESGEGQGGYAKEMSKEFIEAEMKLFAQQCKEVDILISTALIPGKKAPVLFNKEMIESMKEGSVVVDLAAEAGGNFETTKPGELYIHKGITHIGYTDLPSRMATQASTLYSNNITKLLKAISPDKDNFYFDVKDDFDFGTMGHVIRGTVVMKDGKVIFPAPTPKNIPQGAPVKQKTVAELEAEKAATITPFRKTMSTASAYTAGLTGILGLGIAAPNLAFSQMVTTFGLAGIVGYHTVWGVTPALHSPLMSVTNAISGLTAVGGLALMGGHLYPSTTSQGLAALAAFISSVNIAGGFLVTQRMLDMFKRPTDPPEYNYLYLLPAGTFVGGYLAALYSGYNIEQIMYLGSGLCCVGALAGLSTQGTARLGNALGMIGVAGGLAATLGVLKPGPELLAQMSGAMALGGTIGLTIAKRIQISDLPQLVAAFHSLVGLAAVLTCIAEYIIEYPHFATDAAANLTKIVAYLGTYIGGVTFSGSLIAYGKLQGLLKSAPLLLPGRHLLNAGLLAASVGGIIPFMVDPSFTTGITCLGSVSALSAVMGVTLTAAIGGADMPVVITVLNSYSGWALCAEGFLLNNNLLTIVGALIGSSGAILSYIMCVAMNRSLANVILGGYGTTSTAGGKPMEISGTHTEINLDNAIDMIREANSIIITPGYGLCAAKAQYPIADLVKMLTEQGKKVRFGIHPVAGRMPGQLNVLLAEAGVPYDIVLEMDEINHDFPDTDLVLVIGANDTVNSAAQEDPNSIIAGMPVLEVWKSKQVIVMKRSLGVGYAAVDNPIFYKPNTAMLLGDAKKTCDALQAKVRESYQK

Compound in the first experiment: C1=CC2=C(C=CC(=C2)/C=C\3/C(=O)NC(=NCC4=CC=CS4)S3)N=C1
The experiment is described as follows: log2 fold change, soluble protein after heating vs DMSO (PISA); higher = thermal stabilisation; K562 lysate, 10 uM; active = over 0.2 and 3.5 SD of the protein, either way, in both replicates (recomputed). The gist of the method: (§1)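 Log-two fold change in thermal stability relative to solvent controls is reported from duplicates. For each sample, crude K562 extract from dounce-homogenised pellets in PBS pH 7.4 with 1 mM MgCl2, at 1 mg/mL protein, was treated with 10 μM compound for 30 min. Aliquots heated for 3 min across 48°C-58°C were pooled, brought to 0.5% NP-40 at 4°C and cleared at 21,000xg for 90 min. The supernatant was quantified by TMTpro 16plex LC-MS/MS with channel sums equalised.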
Consider NUP93 (UniProt Q8N1F7), for which the log2 fold change was 0.021.
Turning to PANK4 (UniProt Q9NVE7), the log2 fold change was 0.051.
Still for that read-out and setting: the result for NIPSNAP3A (UniProt Q9UFN0) reads -0.03; that for OSBP2 (UniProt Q969R2), 0.032; that for MTCH2 (UniProt Q9Y6C9), -0.032.
Take NUP160 (UniProt Q12769): the log2 fold change is -0.006.
Still for that read-out and setting: the figure for NEK7 (UniProt Q8TDX7) is 0.
Still for that read-out and setting: the figure for NLRP2 (UniProt Q9NX02) is -0.005; for NUMB (UniProt P49757) it is -0.052; for NEK9 (UniProt Q8TD19) it is -0.022.
Still for that read-out and setting: the figure for MSH6 (UniProt P52701) is 0.031.
With NIFK (UniProt Q9BYG3), the log2 fold change is -0.009.
For the target OGFOD2 (UniProt Q6N063), the log2 fold change is -0.074.
The same measure, in the same setting: the figure for NFATC1 (UniProt O95644) is -0.04.
Still for that read-out and setting: the figure for NFIC (UniProt P08651) is 0.025; for OARD1 (UniProt Q9Y530) it is 0.028; for NOB1 (UniProt Q9ULX3) it is -0.016.
On the same count and under the same terms, the result for NARS2 (UniProt Q96I59) reads 0.031; that for NUP188 (UniProt Q5SRE5), 0.004.
As for NFKBIE (UniProt O00221), the log2 fold change is 0.059.
The same measure, in the same setting: the result for NNT (UniProt Q13423) reads -0.012; that for ORC5 (UniProt O43913), 0.003.
On the same count and under the same terms, the result for MYO1D (UniProt O94832) reads 0.004; that for OTUD7B (UniProt Q6GQQ9), -0.026.
On the same count and under the same terms, the figure for NUF2 (UniProt Q9BZD4) is 0.03.
For the target PBK (UniProt Q96KB5), the log2 fold change was 0.014.
On the same count and under the same terms, the result for NUDT4 (UniProt Q9NZJ9) reads 0.07; that for MYD88 isoform 6 (UniProt Q99836), -0.019.
The same measure, in the same setting: the result for MRPL53 (UniProt Q96EL3) reads 0.014; that for MTMR6 (UniProt Q9Y217), -0.008.
Consider NELFCD (UniProt Q8IXH7), for which the log2 fold change was 0.031.
Same read-out and setting: the result for NPLOC4 isoform 2 (UniProt Q8TAT6) reads 0.001; that for NCOR2 (UniProt C9J0Q5), -0.082; that for NUDT5 (UniProt Q9UKK9), 0.027.
Consider NMT1 (UniProt P30419), for which the log2 fold change was 0.019.
The same measure, in the same setting: the figure for PARD3 (UniProt Q8TEW0) is -0.146.

Compound in a further experiment: C1=CC2=NC=CN=C2C=C1/C=C/3\C(=O)NC(=O)S3
Described as above. Summed up: as §1
Take NUP93 (UniProt Q8N1F7): the log2 fold change is 0.032.
Still for that read-out and setting: the result for PANK4 (UniProt Q9NVE7) reads 0.033.
The same measure, in the same setting: the figure for NIPSNAP3A (UniProt Q9UFN0) is 0.012.
Still for that read-out and setting: the figure for OSBP2 (UniProt Q969R2) is -0.039; for MTCH2 (UniProt Q9Y6C9) it is -0.06; for NUP160 (UniProt Q12769) it is 0.038.
In the case of NEK7 (UniProt Q8TDX7), the log2 fold change is 0.01.
Still for that read-out and setting: the figure for NLRP2 (UniProt Q9NX02) is -0.013; for NUMB (UniProt P49757) it is -0.009.
For NEK9 (UniProt Q8TD19), the log2 fold change was -0.021.
On the same count and under the same terms, the figure for MSH6 (UniProt P52701) is 0.041; for NIFK (UniProt Q9BYG3) it is 0.032.
As to OGFOD2 (UniProt Q6N063), the log2 fold change was 0.022.
Turning to NFATC1 (UniProt O95644), the log2 fold change was -0.02.
Still for that read-out and setting: the result for NFIC (UniProt P08651) reads 0.001.
Still for that read-out and setting: the figure for OARD1 (UniProt Q9Y530) is -0.019; for NOB1 (UniProt Q9ULX3) it is -0.02.
Consider NARS2 (UniProt Q96I59), for which the log2 fold change was 0.022.
Still for that read-out and setting: the figure for NUP188 (UniProt Q5SRE5) is -0.007; for NFKBIE (UniProt O00221) it is -0.022.
In the case of NNT (UniProt Q13423), the log2 fold change was -0.006.
The same measure, in the same setting: the figure for ORC5 (UniProt O43913) is 0.045; for MYO1D (UniProt O94832) it is 0.006.
For the target OTUD7B (UniProt Q6GQQ9), the log2 fold change is -0.017.
Regarding NUF2 (UniProt Q9BZD4), the log2 fold change is -0.002.
Same read-out and setting: the figure for PBK (UniProt Q96KB5) is -0.014; for NUDT4 (UniProt Q9NZJ9) it is -0.055; for MYD88 isoform 6 (UniProt Q99836) it is -0.019.
The same measure, in the same setting: the result for MRPL53 (UniProt Q96EL3) reads -0.004; that for MTMR6 (UniProt Q9Y217), -0.004.
On the same count and under the same terms, the result for NELFCD (UniProt Q8IXH7) reads -0.019.
For NPLOC4 isoform 2 (UniProt Q8TAT6), the log2 fold change is -0.012.
Same read-out and setting: the result for NCOR2 (UniProt C9J0Q5) reads -0.008; that for NUDT5 (UniProt Q9UKK9), -0.001; that for NMT1 (UniProt P30419), -0.021.
Still for that read-out and setting: the result for PARD3 (UniProt Q8TEW0) reads -0.029.
